Structures can show the parent of a compound that is named as a salt.
How the values were obtained:
[1] = test system: Staphylococcus aureus Sa2 (MRSA, cystic fibrosis isolate); experiment: growth reduction vs untreated control (OD550); higher = stronger antibacterial activity; settings: 0.1 mM; 24 h
Description: (§1)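 Single-dose screen of the MedChem Express Drug Repurposing Library (0.1 mM, 1% DMSO) against planktonic MRSA S. aureus Sa2 (CF isolate) in TSB in 96-well plates, 37 °C aerobic, 24 h. Assays were run in triplicate and repeated twice.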

[2] = test system: Staphylococcus aureus Sa2 (MRSA, cystic fibrosis isolate); experiment: growth reduction vs untreated control (viable cell count); higher = stronger antibacterial activity; extreme values may be limits of the assay; settings: 0.1 mM; 24 h
Description: as §1

Row | SMILES | growth reduction [1] | growth reduction [2]
1 | CCCCCCCC/C=C/CCCCCCCC(=O)OC[C@H]1O[C@@H](n2ccc(N)nc2=O)C(F)(F)[C@@H]1O [Gemcitabine (elaidate)] | 100% | 
2 | Cc1nc(C(=O)NCC(=O)O)c(O)c2ccc(Oc3ccccc3)cc12 [Roxadustat] | 99.9% | 
3 | Oc1c(I)cc(Cl)c2cccnc12 [Clioquinol] | 100% | 
4 | Cc1cc(CC(C)CC(C)(C)C)n(O)c(=O)c1 (stereo not drawn) [Piroctone olamine] | 100% | 
5 | CC/C(=C(/c1ccc(/C=C/C(=O)O)cc1)c1ccc2[nH]ncc2c1)c1ccc(F)cc1Cl [Brilanestrant] | 96.6% | 
6 | C=CC(=O)Nc1cc(Nc2nccc(-c3cn(C4CC4)c4ccccc34)n2)c(OC)cc1N(C)CCN(C)C [Almonertinib] | 100% | 
7 | COc1cc2/c(=N/c3ccc(Br)cc3F)nc[nH]c2cc1OCC1CCN(C)CC1 [Vandetanib] | 100% | 
8 | CC(C(=O)O)c1ccc2c(c1)CC(=O)c1ccccc1S2 (stereo not drawn) [Zaltoprofen] | 96.7% | 
9 | Cc1ccc(C(=O)Nc2ccc(CN3CCN(C)CC3)c(C(F)(F)F)c2)cc1C#Cc1cnc2cccnn12 [Ponatinib] | 100% | 
10 | Cc1c2c(nn1C)CSCc1cc(n(C)n1)CSc1cc(c3ccccc3c1)OCCCc1c(C(=O)O)n(C)c3c-2c(Cl)ccc13 | 100% | 
11 | Clc1ccc(Nc2nnc(Cc3ccncc3)c3ccccc23)cc1 [Vatalanib (dihydrochloride)] | 100% | 
12 | C[C@@H](NCCCc1cccc(C(F)(F)F)c1)c1cccc2ccccc12 [Cinacalcet] | 97.4% | 
13 | Cc1ccc(NC(=O)c2ccc(CN3CCN(C)CC3)cc2)cc1Nc1nc(-c2cccnc2)cs1 [Masitinib (mesylate)] | 100% | 
14 | Clc1ccc(CSC(Cn2ccnc2)c2ccc(Cl)cc2Cl)cc1 (stereo not drawn) [Sulconazole (mononitrate)] | 100% | 
15 | O=C(NC(=Nc1cc(C(F)(F)F)[nH]n1)Nc1cc(F)cc(Cl)c1)c1cccc(Cl)c1 [Parimifasor] | 100% | 
16 | CC(C)(C)c1cc(C(C)(C)C)c(NC(=O)c2c[nH]c3ccccc3c2=O)cc1O [Ivacaftor] | 95.3% | 
17 | CC(OC(=O)NCC1(CC(=O)O)CCCCC1)OC(=O)C(C)C (stereo not drawn) [Gabapentin enacarbil] | 90.4% | 
18 | O=c1ccc2ccc(O)c(O)c2o1 [Daphnetin] | 94.5% | 
19 | CCN1CCN(c2ccc(Nc3cc(N(C)C(=O)Nc4c(Cl)c(OC)cc(OC)c4Cl)ncn3)cc2)CC1 [Infigratinib] | 100% | 
20 | NC(=O)[C@@H]1CC[C@@H]2CN1C(=O)N2OS(=O)(=O)O [Avibactam (sodium)] | 96.6% | 
21 | CC(=O)[C@]1(O)Cc2c(O)c3c(c(O)c2[C@@H](O[C@H]2C[C@H](N)[C@H](O)[C@H](C)O2)C1)C(=O)c1ccccc1C3=O [Idarubicin (hydrochloride)] | 98.1% | 

Row | SMILES | growth reduction [1] | growth reduction [2]
22 | COc1cccc2c1C(=O)c1c(O)c3c(c(O)c1C2=O)C[C@@](O)(C(=O)CO)C[C@@H]3O[C@H]1C[C@H](N)[C@H](O)[C@H](C)O1 [Doxorubicin (hydrochloride)] | 96.1% | 
23 | Cc1nc2c([nH]1)-c1ccccc1N(C(=O)c1ccc(NC(=O)c3ccccc3-c3ccccc3)cc1)CC2 [Conivaptan (hydrochloride)] | 90.4% | 
24 | CCCCCCNC(=O)n1cc(F)c(=O)[nH]c1=O [Carmofur] | 100% | 
25 | Nc1ccn([C@@H]2O[C@H](CO)[C@@H](O)C2(F)F)c(=O)n1 [Gemcitabine (hydrochloride)] | 100% | 
26 | CN1CCN(c2ccc3nc(-c4c(N)c5c(F)cccc5[nH]c4=O)[nH]c3c2)CC1 [Dovitinib (lactate)] | 96% | 
27 | Cc1ccc(-c2cc(C(F)(F)F)nn2-c2ccc(S(N)(=O)=O)cc2)cc1 [Celecoxib] | 95.6% | 
28 | COc1cccc2c1C(=O)c1c(O)c3c(c(O)c1C2=O)C[C@@](O)(C(=O)CO)C[C@@H]3O[C@H]1C[C@H](N)[C@@H](O)[C@H](C)O1 [Epirubicin (hydrochloride)] | 95% | 
29 | COc1ccc(C(=O)NC2(C(=O)O)Cc3ccccc3C2)cc1OCCc1cccc(C)c1 | 90.3% | 
30 | O=C(O)c1cc(F)c2nc(N3[C@@H]4CC[C@H]3C[C@@H](OCc3c(-c5ccccc5OC(F)(F)F)noc3C3CC3)C4)sc2c1 [Tropifexor] | 100% | 
31 | OCc1cc([C@@H](O)CNCCCCCCOCCOCc2c(Cl)cccc2Cl)ccc1O [Vilanterol] | 99.9% | 
32 | CC1(C)CCC(C)(C)c2cc(NC(=O)c3ccc(C(=O)O)cc3)ccc21 [Tamibarotene] | 95.5% | 
33 | CCC(c1ccccc1)c1c(O)c2ccccc2oc1=O (stereo not drawn) [Phenprocoumon] | 94.6% | 
34 | C#C[C@]1(OC(C)=O)CC[C@H]2[C@@H]3CCC4=C[C@@H](OC(C)=O)CC[C@@H]4[C@H]3CC[C@@]21C [Ethynodiol diacetate] | 92.7% | 
35 | CC(C)(C)c1nc(-c2cccc(NS(=O)(=O)c3c(F)cccc3F)c2F)c(-c2ccnc(N)n2)s1 [Dabrafenib (Mesylate)] | 98.3% | 
36 | Cn1cc(-c2ccncc2)c(-c2ccc(OCc3ccc4ccccc4n3)cc2)n1 [Mardepodect] | 100% | 
37 | C=C[C@@H]1C[C@]1(NC(=O)[C@@H]1C[C@@H](Oc2ncc(OC)c3ccc(Cl)cc23)CN1C(=O)[C@@H](NC(=O)OC(C)(C)C)C(C)(C)C)C(=O)NS(=O)(=O)C1CC1 [Asunaprevir] | 100% | 
38 | COC(=O)N[C@H](C(=O)N1CCC[C@H]1c1nc(-c2ccc3c(c2)O[C@@H](c2ccccc2)n2c-3cc3cc(-c4c[nH]c([C@@H]5CCCN5C(=O)[C@@H](NC(=O)OC)C(C)C)n4)ccc32)c[nH]1)C(C)C [Elbasvir] | 97.8% | 
39 | CC(C)(C)NCC(O)COc1ccccc1C1CCCC1 (single isomer, unassigned; (+)) [(+)-Penbutolol] | 91% | 94%
40 | CCCCc1nc(-c2ccc(OCCCN(CC)CC)cc2)cn1-c1ccc(Oc2ccc(Cl)cc2)cc1 [Azeliragon] | 100% | 100%
41 | CC(=O)Oc1cccc2c1C(=O)c1c(OC(C)=O)cc(C(=O)O)cc1C2=O [Diacerein] | 93.4% | 100%
42 | CC1(C)CC[C@]2(NC(=O)C(C)(F)F)CC[C@]3(C)[C@H](C(=O)C=C4[C@@]5(C)C=C(C#N)C(=O)C(C)(C)[C@@H]5CC[C@]43C)[C@@H]2C1 [Omaveloxolone] | 100% | 100%

Row | SMILES | growth reduction [1] | growth reduction [2]
43 | COCC[n+]1c2c(n(Cc3cnccn3)c1C)C(=O)c1ccccc1C2=O [Sepantronium (bromide)] | 100% | 100%
44 | CNC(=O)c1cc(Oc2ccc(NC(=O)Nc3ccc(Cl)c(C(F)(F)F)c3)c(F)c2)ccn1 [Regorafenib (monohydrate)] | 100% | 98%
45 | CCCCN(CCCC)C(=O)CN1C[C@H](c2ccc3c(c2)OCO3)[C@@H](C(=O)O)[C@@H]1c1ccc(OC)cc1 [Atrasentan (hydrochloride)] | 100% | 98%
46 | Clc1ccc(COC(Cn2ccnc2)c2ccc(Cl)cc2Cl)c(Cl)c1 (stereo not drawn) [Miconazole (nitrate)] | 100% | 100%
47 | Cc1cc([C@H](C)Nc2nccc(N3C(=O)OC[C@@H]3[C@@H](C)F)n2)ncc1-c1ccnc(C(F)(F)F)c1 | 100% | 97%
48 | CCCCCNC(=N)N/N=C/c1c[nH]c2ccc(OC)cc12 [Tegaserod (maleate)] | 100% | 100%
49 | CCN(CC)CCOc1ccc(/C(=C(/Cl)c2ccccc2)c2ccccc2)cc1 [Enclomiphene (citrate)] | 100% | 100%
50 | N[C@@H](Cc1cc(I)c(Oc2cc(I)c(O)c(I)c2)c(I)c1)C(=O)O [L-Thyroxine (sodium salt pentahydrate)] | 100% | 100%
51 | O=C(c1ccc(F)c(F)c1Nc1ccc(I)cc1F)N1CC(O)([C@@H]2CCCCN2)C1 [Cobimetinib] | 100% | 100%
52 | Cc1cc(Nc2ncc(Cl)c(Nc3ccccc3S(=O)(=O)C(C)C)n2)c(OC(C)C)cc1C1CCNCC1 [Ceritinib] | 100% | 100%
53 | COCCNCCc1cccc(Nc2ncc3c(n2)-c2ccccc2[C@H](c2ccccc2F)C3)c1 [Derazantinib] | 100% | 100%
54 | C#C[C@]1(O)CC[C@H]2[C@@H]3CCC4=CCCC[C@@H]4[C@H]3C(=C)C[C@@]21CC [Desogestrel] | 99.4% | 100%
55 | Cc1cn(-c2cc(NC(=O)c3ccc(C)c(Nc4nccc(-c5cccnc5)n4)c3)cc(C(F)(F)F)c2)cn1 [Nilotinib] | 100% | 92%
56 | CNC(=O)c1cc(Oc2ccc(NC(=O)Nc3ccc(Cl)c(C(F)(F)F)c3)c(F)c2)ccn1 [Regorafenib (Hydrochloride)] | 100% | 100%
57 | Cc1ccc(C(=O)N(CCCN)[C@@H](c2oc3cc(Cl)ccc3c(=O)c2Cc2ccccc2)C(C)C)cc1 | 100% | 100%
58 | N#Cc1ccc(Oc2ccc3c(c2)COB3O)cc1 [Crisaborole] | 100% | 100%
59 | CC(C)(C)c1ccc(C(O)CCCN2CCC(C(O)(c3ccccc3)c3ccccc3)CC2)cc1 (stereo not drawn) [Terfenadine] | 100% | 100%
60 | Cc1ccc(Cl)c(Nc2ccccc2C(=O)O)c1Cl [Meclofenamate (sodium)] | 97.2% | 99%
61 | C=CCNc1c(O)cc2c(O)c1C[C@@H](C)C[C@H](OC)[C@H](O)[C@@H](C)/C=C(\C)[C@H](OC(N)=O)[C@@H](OC)/C=C\C=C(/C)C(=O)N2 [Retaspimycin (Hydrochloride)] | 100% | 100%
62 | CS(=O)(=O)c1cc(F)cc2c3c(n(Cc4ccc(Cl)cc4)c12)[C@@H](CC(=O)O)CC3 [Laropiprant] | 96.1% | 99%
63 | N#CC(c1ccc(Cl)cc1)c1c(Cl)cc(-n2ncc(=O)[nH]c2=O)cc1Cl (stereo not drawn) [Diclazuril] | 100% | 100%

Reference: the supplement of paper PMC12024424
